What was measured:
Conditions in all cases: concentration: 1 μM, replicates: in singlicate; n = 1
[1] = test system: EPHB2
[2] = test system: EPHB3
[3] = test system: EPHB4
[4] = test system: EPHB6
[5] = test system: ERBB2
[6] = test system: ERBB3
[7] = test system: ERBB4
[8] = test system: T1, ERK1
T1 construct: gene MAPK3

[9] = test system: T2, ERK2
T2 construct: gene MAPK1

[10] = test system: T3, ERK3
T3 construct: gene MAPK6

[11] = test system: T4, ERK4
T4 construct: gene MAPK4

[12] = test system: T5, ERK5
T5 construct: gene MAPK7

[13] = test system: T6, ERK8
T6 construct: gene MAPK15

[14] = test system: ERN1
[15] = test system: T7, FAK
T7 construct: gene PTK2

[16] = test system: FER
[17] = test system: FES
[18] = test system: FGFR1
[19] = test system: FGFR2
[20] = test system: FGFR3
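Further: KINOMEscan kinase panel screen.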

Structure (SMILES)	%Inh [1]	%Inh [2]	%Inh [3]	%Inh [4]	%Inh [5]	%Inh [6]	%Inh [7]	%Inh [8]	%Inh [9]	%Inh [10]	%Inh [11]	%Inh [12]	%Inh [13]	%Inh [14]	%Inh [15]	%Inh [16]	%Inh [17]	%Inh [18]	%Inh [19]	%Inh [20]
NC(=O)c1sc(-n2cnc3ccccc32)cc1OCc1ccccc1F [GSK1024306]	0%	1%	0%	8%	47%	18%	25%	0%	0%	0%	0%	0%	26%	0%	0%	20%	0%	0%	0%	4%
CN1CCC(n2cnc(-c3ccc(F)cc3)c2-c2ccnc(NC3CCNCC3)n2)CC1 [SB-229482]	11%	4%	0%	8%	32%	18%	4%	0%	14%	30%	0%	0%	0%	2%	0%	0%	5%	4%	0%	9%
Fc1cccc(COc2ccc(Nc3ncnc4cc[nH]c34)cc2Cl)c1	20%	0%	22%	19%	100%	11%	83%	8%	24%	22%	9%	0%	7%	35%	11%	31%	21%	14%	8%	10%
CCn1c(-c2ccncc2)nc2cnccc21 [SB-735216]	16%	11%	7%	8%	0%	33%	0%	0%	0%	0%	3%	8%	0%	5%	9%	0%	3%	0%	0%	17%
Cc1ccc(NC(=O)c2cccc(C#N)c2)cc1-c1ccc(C(=O)Nc2ccncc2)cc1 [GSK1398463]	13%	26%	25%	2%	0%	0%	32%	0%	0%	5%	25%	96.8%	38%	15%	0%	3%	17%	10%	17%	33%
Cc1ccc(C)c(NC(=O)NCCNc2ccnc(Nc3ccc(F)cc3)n2)c1 [GSK1379878]	0%	0%	0%	11%	0%	3%	38%	0%	0%	0%	17%	98.4%	0%	0%	0%	17%	0%	0%	14%	0%
Cc1cccc(-c2nc(Nc3ccc4[nH]nnc4c3)c3ccccc3n2)n1 [GW867587]	0%	0%	0%	0%	0%	0%	11%	0%	0%	0%	0%	0%	0%	0%	0%	0%	0%	0%	0%	0%
Cn1ccc2ncnc(Oc3ccc(NC(=O)Nc4cccnc4)c(Cl)c3)c21	2%	12%	10%	5%	18%	2%	0%	0%	11%	0%	0%	5%	0%	37%	0%	0%	16%	0%	0%	0%
Cl.Fc1ccccc1COc1ccc(Nc2ncnc3ccc(-c4nnc(C(F)(F)F)o4)cc23)cc1Cl [GW424170]	0%	2%	0%	0%	96.7%	0%	70%	0%	0%	7%	13%	0%	0%	2%	0%	18%	0%	0%	0%	8%
Cn1ccc2ncnc(Nc3ccc(Oc4cccc(Cl)c4)c(Cl)c3)c21	4%	0%	0%	4%	100%	17%	97%	2%	35%	6%	25%	22%	0%	48%	0%	0%	8%	1%	6%	1%

From PMC5540273 (PLoS ONE, 2017)
